According to PubChem BioAssay (Tox21):
Values without a mark were called inactive. Inconclusive results are not listed. Calls of active or inactive are those of the source. Unless noted, calls come from the whole dose curve.

Tested on: not listed separately
Assay: qHTS assay to identify small molecule agonists of the sonic hedgehog signaling (Shh) pathway (AID 1259368);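 note: NIH/3T3-derived 3T3Gli1-Luc cells carrying a stable Gli1-driven firefly luciferase reporter; nearly all actives have a fitted effect of over 15% in size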
Settings: NIH/3T3 Gli1-Luc reporter, luciferase, 24 h; series mostly up to 92.4 µM; activity change: at the top concentration
In short: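 Read-out: firefly luciferase luminescence from a Gli1 response element reporter stably integrated in NIH/3T3-derived 3T3Gli1-Luc cells, measured 30 min at room temperature after reagent addition. Compound exposure lasted 24 hr at 37 C, 5% CO2.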
% is set by controls: 0 for no effect and ±100 for the full control effect.

SMILES | activity change
CCOc1ccc2c(c1)C(C)CC(C)(C)N2 (stereo unspecified) | 1.74%
O=c1c2ccccc2oc2ccccc12 | 2.24%
Cc1cccc(C)c1NC(=O)CN1CCCC1 | -0.899% [at 42.5 µM, hits give high values]
Cc1cc(N)n(-c2ccccc2)n1 | 1.89%
Cc1nc(C)c(C)nc1C | -3.01%
O=C(O)c1ccccc1[N+](=O)[O-] | -0.804%
O=c1[nH][nH]c2ccccc12 | -2.6%
Cc1c(Cl)cccc1[N+](=O)[O-] | -0.336%
CCOc1ccccc1O | -0.0566%
O=C(OC1C[C@H]2CC[C@@H](C1)[N+]21CCCC1)C(O)(c1ccccc1)c1ccccc1 (stereo partly specified) | -0.155% [at 42.5 µM, hits give high values]
O=C(O)c1cc(C(=O)O)c(C(=O)O)cc1C(=O)O | 0.319%
CC/C=C/CCO | -3%
O=C(c1ccc(Cl)cc1)c1ccc(Cl)cc1 | 1.37%
CC/C=C\CCO | 0.689%
CCCCCCOC(=O)c1ccccc1 | -4.02%
CC(O)C(C)O (stereo unspecified) | -1.37%
CC1(C)[C@@H]2CC[C@]3(C2)[C@@H]1C(=O)CCC3(C)C | 0.16%
FC1(F)C(F)(F)C(F)(F)C2(F)C(F)(C1(F)F)C(F)(F)C(F)(F)C1(F)C(F)(F)C(F)(F)C(F)(F)C(F)(F)C12F (stereo unspecified) | 0.829%
NC(=O)c1ccccc1C(N)=O | -0.912%
CCCCCO | 0.54%

SMILES | activity change
c1ccc(CN(Cc2ccccc2)Cc2ccccc2)cc1 | 0.0804%
CC(C)(C)c1cc(C=O)cc(C(C)(C)C)c1O | 0.224% [at 42.5 µM, hits give high values]
O=C(O)c1ccc(O)c(O)c1 | 5.93%
O=[N+]([O-])c1ccccc1CCO | 0.856%
CCC(C)CCCC(C)(C)O (stereo unspecified) | -0.811%
COc1ccc(/C(C)=C/C(=O)O)c(OC)c1 | 0.0601% [at 42.5 µM, hits give high values]
Cc1c(N=C=O)cccc1N=C=O | 2.75%
CC(C)Cc1nccs1 | 0.185%
CO[C@@H]1COCC[C@@H]1N[C@@H]1CC[C@@](C(=O)N2CCc3ncc(C(F)(F)F)cc3C2)(C(C)C)C1 | 0.773%
NCCOCCOCCN | -0.528%
O=C1CCCN1CCO | -3.46%
CC1=CC(=C(c2ccc(N)cc2)c2ccc(N)cc2)C=CC1=N | -2.79% [at 8.39 µM, hits give high values]
C=CC(C)CCC=C(C)C (stereo unspecified) | -0.984%
CC1(C)CC(O)CC(C)(C)N1[O] | 0.543%
CCOC(=O)CC(O)(CC(=O)OCC)C(=O)OCC | -2.21%
O=C1OC(=O)C2CC=CCC12 (stereo unspecified) | -0.498%
CCCc1ccc(OC)cc1 | -0.0962%
O=C(Nc1ccc2c(c1)Cc1ccccc1-2)C(F)(F)F | 6.93%
CC(=O)c1ccc(Cl)c(Cl)c1Cl | -0.0144%

Tested on: not listed separately
Assay: qHTS assay to identify small molecule antagonists of the sonic hedgehog signaling (Shh) pathway (AID 1259369); note: nearly all actives have a fitted effect of over 45% in size; note: potency is the fitted concentration of half-maximal effect
Settings: NIH/3T3 Gli1-Luc reporter, Shh antagonist, luminescence 24 h; series mostly up to 92.4 µM; activity change, negative = inhibition: at the top concentration
In short: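 Luminescence readout: firefly Luc under Gli1 response element in 3T3Gli1-Luc cells (NIH/3T3 clone). Antagonist mode, stimulation by conditioned medium; compound exposure 24hr at 37 C, 5% CO2.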

SMILES | activity change, negative = inhibition | Potency
CCOc1ccc2c(c1)C(C)CC(C)(C)N2 (stereo unspecified) | -20.4% | 
O=c1c2ccccc2oc2ccccc12 | 3.31% | 
Cc1cccc(C)c1NC(=O)CN1CCCC1 | -7.21% [at 42.5 µM] | 
Cc1cc(N)n(-c2ccccc2)n1 | 10.5% | 
Cc1nc(C)c(C)nc1C | 2.91% | 
O=C(O)c1ccccc1[N+](=O)[O-] | -7.96% | 
O=c1[nH][nH]c2ccccc12 | -6.65% | 
Cc1c(Cl)cccc1[N+](=O)[O-] | 0% | 
CCOc1ccccc1O | 1.33% | 
O=C(OC1C[C@H]2CC[C@@H](C1)[N+]21CCCC1)C(O)(c1ccccc1)c1ccccc1 (stereo partly specified) | 32.9% [at 42.5 µM] | 
O=C(O)c1cc(C(=O)O)c(C(=O)O)cc1C(=O)O | -11.2% | 
CC/C=C/CCO | 4.57% | 
O=C(c1ccc(Cl)cc1)c1ccc(Cl)cc1 | 0% | 
CC/C=C\CCO | 0% | 
CCCCCCOC(=O)c1ccccc1 | 17.5% | 
CC(O)C(C)O (stereo unspecified) | -3.68% | 
CC1(C)[C@@H]2CC[C@]3(C2)[C@@H]1C(=O)CCC3(C)C | 6.49% | 
FC1(F)C(F)(F)C(F)(F)C2(F)C(F)(C1(F)F)C(F)(F)C(F)(F)C1(F)C(F)(F)C(F)(F)C(F)(F)C(F)(F)C12F (stereo unspecified) | 23.9% | 
NC(=O)c1ccccc1C(N)=O | 6.76% | 
CCCCCO | 12.8% | 

SMILES | activity change, negative = inhibition | Potency
c1ccc(CN(Cc2ccccc2)Cc2ccccc2)cc1 | 5.29% | 
CC(C)(C)c1cc(C=O)cc(C(C)(C)C)c1O | -5.09% [at 42.5 µM] | 
O=C(O)c1ccc(O)c(O)c1 | 35.7% | 
O=[N+]([O-])c1ccccc1CCO | 0% | 
CCC(C)CCCC(C)(C)O (stereo unspecified) | 3.13% | 
COc1ccc(/C(C)=C/C(=O)O)c(OC)c1 | 16.7% [at 42.5 µM] | 
Cc1c(N=C=O)cccc1N=C=O | -36.3% | 
CC(C)Cc1nccs1 | 0% | 
CO[C@@H]1COCC[C@@H]1N[C@@H]1CC[C@@](C(=O)N2CCc3ncc(C(F)(F)F)cc3C2)(C(C)C)C1 | -5.78% | 
NCCOCCOCCN | -2.85% | 
O=C1CCCN1CCO | -17.4% | 
CC1=CC(=C(c2ccc(N)cc2)c2ccc(N)cc2)C=CC1=N | -22.7% [at 8.39 µM] | 
C=CC(C)CCC=C(C)C (stereo unspecified) | -0.688% | 
CC1(C)CC(O)CC(C)(C)N1[O] | -7.96% | 
CCOC(=O)CC(O)(CC(=O)OCC)C(=O)OCC |  | 68.6 µM (active)
O=C1OC(=O)C2CC=CCC12 (stereo unspecified) | 23.1% | 
CCCc1ccc(OC)cc1 | 30% | 
O=C(Nc1ccc2c(c1)Cc1ccccc1-2)C(F)(F)F | -14% | 
CC(=O)c1ccc(Cl)c(Cl)c1Cl | 21.8% | 

Biological target: Estrogen receptor beta (Homo sapiens) (UniProt Q92731)
Sequence (Q92731 whole entry, looked up): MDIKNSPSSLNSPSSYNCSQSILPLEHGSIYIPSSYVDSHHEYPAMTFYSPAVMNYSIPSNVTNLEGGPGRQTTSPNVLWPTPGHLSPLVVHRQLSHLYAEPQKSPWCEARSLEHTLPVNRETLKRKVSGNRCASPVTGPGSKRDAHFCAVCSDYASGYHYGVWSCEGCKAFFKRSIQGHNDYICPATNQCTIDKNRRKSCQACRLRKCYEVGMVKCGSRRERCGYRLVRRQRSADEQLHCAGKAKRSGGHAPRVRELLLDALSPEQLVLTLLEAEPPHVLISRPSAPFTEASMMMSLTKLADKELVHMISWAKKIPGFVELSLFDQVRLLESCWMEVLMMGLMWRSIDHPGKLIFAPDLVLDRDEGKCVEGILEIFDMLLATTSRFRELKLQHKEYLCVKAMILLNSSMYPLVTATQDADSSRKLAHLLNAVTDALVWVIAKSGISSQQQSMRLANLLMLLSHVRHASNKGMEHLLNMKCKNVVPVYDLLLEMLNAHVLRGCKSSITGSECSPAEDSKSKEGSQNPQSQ
Assay: qHTS assay to identify small molecule agonists of the estrogen receptor beta (ER-beta) signaling pathway (AID 1259377; active = well fitted activation curve with a large enough effect in the signal ratio in the repeat runs, not every such curve was filed as active; the % refers to the signal ratio)
Settings: ER-beta-UAS-bla HEK293T, beta-lactamase FRET ratio, 16 h; series mostly up to 92.4 µM; activation: at the top concentration
In short: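 A UAS-controlled beta-lactamase reporter in ER-beta-UAS-bla HEK293T cells reports receptor activation. Compounds act for 16 hr at 37C in 2% charcoal-stripped serum, and a FRET substrate is read by fluorescence after 2 hours.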

SMILES | activation
c1ccc(CN(Cc2ccccc2)Cc2ccccc2)cc1 | -0.582%
CO[C@@H]1COCC[C@@H]1N[C@@H]1CC[C@@](C(=O)N2CCc3ncc(C(F)(F)F)cc3C2)(C(C)C)C1 | -0.55%
CC1=CC(=C(c2ccc(N)cc2)c2ccc(N)cc2)C=CC1=N | -6.24% [at 8.39 µM]
